Compound activity (PubChem)
This is a sample that favours compounds with a hit; in the whole collection about 1.2% have one here.
A3G deaminase = inhibitors of human APOBEC3G DNA deaminase | Q9HC16 | recombinant A3G, ssDNA deamination FAM/TAMRA fluorescence | inhibition, % at 20 µM | hit rate 0.28% among 330,000 | AID 493012;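 active = inhibition of at least 40% at 20 µM, with no more than 30% in the related APOBEC3A deaminase screen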;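 note: plate controls were DMSO wells with A3G for no effect and wells lacking A3G enzyme for full effect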
Target sequence (Q9HC16 whole entry, looked up): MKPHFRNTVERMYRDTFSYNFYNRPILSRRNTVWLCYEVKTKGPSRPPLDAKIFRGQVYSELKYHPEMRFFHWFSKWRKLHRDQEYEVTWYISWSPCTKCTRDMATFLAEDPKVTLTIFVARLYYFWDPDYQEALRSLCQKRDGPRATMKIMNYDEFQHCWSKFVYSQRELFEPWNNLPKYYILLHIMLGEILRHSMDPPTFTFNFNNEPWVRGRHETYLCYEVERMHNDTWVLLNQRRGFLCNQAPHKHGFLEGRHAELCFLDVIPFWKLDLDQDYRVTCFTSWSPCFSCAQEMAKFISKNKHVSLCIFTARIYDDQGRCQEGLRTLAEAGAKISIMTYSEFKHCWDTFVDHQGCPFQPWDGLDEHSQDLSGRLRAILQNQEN
PolyA inhibitor = yeast polyadenylation inhibition. S. cerevisiae SKY197-pL101 polyadenylation reporter, beta-gal luminescence; efflux-impaired pdr1/pdr3 knockout yeast; score 100 = 6 SD above DMSO. hit rate 0.02% among 300,000. activity score, % at 12 µM;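 active = lowest replicate activity score at least 50, where 100 means six control SD above control mean; inconclusive = lowest score under 50 but half or more replicates reach 50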;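 note: yeast exposed to compound for 9 h at 30 °C; higher score means more reporter readthrough which indicates perturbed polyadenylation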
NALP1 yeast inh = inhibitors of NALP1 inflammasome in yeast. S. cerevisiae NALP1/ASC/caspase-1 growth, X-gal OD620, 72 h. inhibition, % at 10 µM. hit rate 0.61% among 280,000; in the data active = inhibition mostly above about 24%, no sharp cut-off; inactive = mostly below about 32%
A3A deaminase = human APOBEC3A DNA deaminase inhibition | AID 493011 | P31941 | hit rate 0.41% among 330,000 | inhibition, % at 20 µM | recombinant A3A, FAM/TAMRA ssDNA deamination fluorescence;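 active = at least 40% inhibition at 20 µM here, with at most 30% in a related deaminase screen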;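 note: plate controls were A3A with DMSO for no effect and wells lacking A3A enzyme for full effect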
Target sequence (P31941 whole entry, looked up): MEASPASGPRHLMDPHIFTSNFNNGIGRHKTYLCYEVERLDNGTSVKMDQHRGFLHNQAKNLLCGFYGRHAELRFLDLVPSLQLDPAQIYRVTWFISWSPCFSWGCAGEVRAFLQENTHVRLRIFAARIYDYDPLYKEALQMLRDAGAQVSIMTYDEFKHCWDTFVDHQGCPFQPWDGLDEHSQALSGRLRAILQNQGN
APOBEC3A confirm = confirmation of human APOBEC3A DNA deaminase inhibitors; shares compounds with A3A deaminase; recombinant A3A, ssDNA deaminase UDG fluorescence assay; inhibition, % at 20 µM; hit rate 63% among 1,400; AID 493151;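 active = inhibition reaching a set limit, 80% of the first screen's cutoff, at 20 µM in any replicate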;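 note: plate controls were DMSO wells with A3A for no effect and wells lacking A3A enzyme for full effect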
UDG A3A counter = UDG inhibition in APOBEC3A counter-screen. shares compounds with A3A deaminase. UDG counterscreen, FAM/TAMRA uracil oligo fluorescence. inhibition, % at 20 µM. 1,000 tested, under 10 active; call rule not given here
Active calls of the source: *; ? = inconclusive; nt = no result shown.

SMILES	A3G deaminase	PolyA inhibitor	NALP1 yeast inh	A3A deaminase	APOBEC3A confirm	UDG A3A counter
CCc1noc(C)c1C(=O)N1CCN(S(=O)(=O)c2ccc(C(C)=O)cc2)CC1	1	10	nt	40*	-2	nt
O=C(Nc1ccc(Cl)cc1Cl)c1ccc2c(c1)OCCO2	-6	nt	nt	-4	nt	nt
N#C/C(=C/c1ccc(OCc2ccc(C(=O)O)cc2)cc1)C(=O)Nc1ccccc1	16	3	-3	79*	75*	-3
CC(C)C(NS(=O)(=O)c1cccs1)C(=O)NCCCN1CCCCCC1 (stereo not given)	-4	17	14	1	nt	nt
COc1cccc(CN(CC(=O)NCc2ccc(F)cc2)C(=O)c2ccco2)c1	-2	-7	22	45*	-6	-3
COCCN(C(=O)c1cc(Cl)nc2ccccc12)c1c(N)n(Cc2ccccc2)c(=O)[nH]c1=O	-4	nt	nt	-2	nt	nt
Cc1ccc(-c2nn(-c3ccc(F)cc3)cc2C(=O)N2CCN(C3CCS(=O)(=O)C3)CC2)cc1 (stereo not given)	-4	nt	nt	1	nt	nt
COc1ccc(C(=O)NCc2nnc(SCC(=O)NC3CCCC3)o2)cc1	-2	12	0	-1	nt	nt
CCOc1ccc(S(=O)(=O)N(CC(=O)N/N=C/c2ccc(-c3ccc([N+](=O)[O-])cc3)o2)c2ccccc2)cc1	23	-8	16	66*	37*	5
CC(C)(C)OC(=O)N1CC(O)CC1C(=O)OCC(=O)c1ccc(Cl)cc1 (stereo not given)	5	5	-1	42*	2	nt
Cc1ccc(N2C(=O)N(CC(=O)Nc3ccccc3C(F)(F)F)C(=O)C2C)cc1 (stereo not given)	-6	nt	nt	-3	nt	nt
Cc1nnsc1-c1nnc(SCC(=O)c2ccc(F)cc2)n1C1CC1	-5	31	11	-6	nt	nt
Cc1ccc(SC(C)C(=O)NCc2ccncc2)cc1 (stereo not given)	7	2	22	50*	18	nt
COc1cc(OC)cc(-c2nnc(SCC(=O)N(C(C)C)C(C)C)o2)c1	-3	-5	1	90*	0	0
CN(C)C(=O)c1ccc(Nc2nc(-c3cccs3)nc3ccccc23)cc1	-5	-11	9	43*	13	-3
Cc1nc2cc(C(=O)O)ccc2n1-c1ccccc1	-7	-18	4	0	nt	nt
Cc1ccc(S(=O)(=O)/N=C2/NC(=O)/C(=C/c3ccc(Br)o3)S2)cc1	-6	11	31	52*	-5	1
CC(=O)Nc1ccc2c(COC(=O)CC3Sc4ccccc4NC3=O)cc(=O)oc2c1 (stereo not given)	16	3	14	50*	51*	5
CNC(=O)CSc1cnc2ccccc2n1	-1	8	-11	0	nt	nt
Cc1cc(Br)ccc1NC(=O)CN(C)C(=O)Cn1c(=O)cnc2ccccc21	15	17	16	66*	52*	-2
CN1CCN(S(=O)(=O)c2ccc(C3CCCCC3)cc2)CC1	8	nt	nt	45*	50*	1
C[n+]1ccc(/C=C/c2ccccc2O)c2ccccc21	12	-9	4	64*	65*	0
CCCOc1ccc(CCC(=O)N/N=C/c2ccncc2)cc1	-10	21	-4	-8	nt	nt
COc1cc(OC)cc(C(=O)/C=C2\Sc3ccccc3N2C)c1	-3	-38	2	0	nt	nt
CCN(CC)CCN(Cc1cc2cc3c(cc2[nH]c1=O)OCCO3)C(=S)NCCCOC	1	-13	1	2	nt	nt
SMILES	A3G deaminase	PolyA inhibitor	NALP1 yeast inh	A3A deaminase	APOBEC3A confirm	UDG A3A counter
COc1ccccc1N1C(=N)S/C(=C\c2ccc(-c3ccccc3C(=O)O)o2)C1=O	28	8	15	44*	32*	-2
CCn1c(-c2ccccc2Cl)nn(CC(=O)Nc2ccccc2C)c1=S	13	-2	0	66*	24	nt
COc1cc(C(N)=O)cc(Br)c1OC	17	16	13	44*	47*	1
CCC(=O)c1ccc(OCC(=O)Nc2cc(S(=O)(=O)N3CCCCC3)ccc2N2CCN(CC)CC2)cc1	13	7	nt	55*	66*	-2
COC(=O)c1[nH]c2ccc(Br)cc2c1NC(=O)CN1CCN(C2CCCCC2)CC1	21	5	12	47*	28	nt
Cc1ccccc1CC(=O)Nc1cccc(S(=O)(=O)N2CCCC2)c1	-3	nt	nt	0	nt	nt
CCN1CCN(c2ccc(S(=O)(=O)N3CCCCC3)cc2NC(=O)Cc2ccccc2)CC1	11	-9	nt	57*	64*	-2
Cc1ccn(CCC(=O)N2CCc3ccccc32)n1	-2	4	-17	91*	-8	-1
Nc1ccc(Nc2ccccc2)c(S(=O)(=O)O)c1	18	?	7	67*	57*	-1
CCCC(=O)Nc1ccc2nc(SCC(=O)Nc3ccc(N4CCOCC4)c(Cl)c3)sc2c1	12	-3	2	63*	46*	-3
C[C@H]1O[C@@H](O[C@H]2CC[C@@]3(C)C(CC[C@]4(C)C3C=CC3=C5CC(C)(C)CC[C@]5(CO)[C@H](O)C[C@]34C)[C@]2(C)CO)[C@H](O)[C@@H](O[C@@H]2O[C@H](CO)[C@@H](O)[C@H](O)[C@H]2O)[C@H]1O (stereo not given in full)	-9	nt	nt	-4	nt	nt
Cn1nnnc1SCC(=O)Nc1ccc(Br)cc1Cl	15	12	-21	50*	49*	-1
O=C(O)c1cc(O)c2c(c1)C(=O)c1cc(O)cc(O)c1C2=O	28	3	-3	67*	59*	0
CCOC(=O)C1CCCN(S(=O)(=O)c2cc(Br)cc3c2N(C(=O)CC)CC3)C1 (stereo not given)	-10	10	21	-4	nt	nt
O=C(NCCN1CCOCC1)c1ccc(Cl)cc1[N+](=O)[O-]	-6	-5	2	46*	10*	-1
CCCn1c(=O)c2ccccc2n2c(SCC(=O)N3CCc4ccccc4C3)nnc12	-3	-5	35	1	nt	nt
CCn1c(SCC(=O)NC(=O)c2ccccc2OC)nc2ccccc21	-4	3	6	4	nt	nt
Cc1ccccc1COc1ccc(-c2nnn(CC(=O)O)n2)cc1	-1	-1	-5	40*	23	2
Nn1c(SCc2ccccc2F)nnc1-c1ccccn1	-11	-8	2	-4	nt	nt
CN1/C(=C/c2cccc[n+]2C)Sc2ccccc21	21	-10	14	62*	87*	-1
Cc1ccc(Cl)cc1N1CCN(C(=S)NCCc2ccccc2)CC1	-1	-51	12	-3	nt	nt
CCc1ccc(N/C(N)=N/c2nc(CSc3ncccn3)cc(=O)[nH]2)cc1	-7	-7	6	0	nt	nt
COc1ccc(C=NCCC2(O)CC(C)N(C)CC2C)cc1 (stereo not given)	1	11	-8	48*	1	nt
c1ccc2oc(CCc3nc4ccccc4o3)nc2c1	0	-2	16	-2	nt	nt
Cc1cc(C(=O)Nn2c(C)nc3ccccc3c2=O)ccc1[N+](=O)[O-]	-6	11	6	-1	nt	nt
Cc1ccc(NC(=O)c2ccc(CNc3c(N4CCC(C)CC4)c(=O)c3=O)cc2)cc1	-3	16	nt	4	nt	nt
CC(C)Cc1nnc(NC(=O)C2CC(=O)N(c3ccc4c(c3)OCCO4)C2)s1 (stereo not given)	1	nt	nt	12	nt	nt
OC(CN1CCN(c2ccccn2)CC1)Cn1c2ccc(Cl)cc2c2cc(Cl)ccc21 (stereo not given)	-1	-9	-2	0	nt	nt
